# Assay outcomes: PubChem BioAssay, National Center for Advancing Translational Sciences (NCATS)
# Rows were chosen to be rich in hits. Some 7.3% of all compounds tested hit in one or more screens of this group.
# SMN2 splice up: SMN2 splice variant enhancement. HEK293 SMN2-luciferase splicing reporter, luminescence, 30-36 h. Potency, µM (top dose mostly 46.1 µM), inactives show top-dose activity change, positive = activation, usual class: activators. hit rate 2.8% among 210,000; note: % of control where 0% means no effect; nearly all actives have a fitted effect of over 55% in size
#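 qHTS luciferase splicing reporter: luminescence rises when SMN2 exon 7 is included in transfected HEK293 cells. Compound exposure lasted 30-36 h at 37C, with 4.5 mM final sodium butyrate as control, followed by a ONE-Glo read.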
# FLuc modulator: inhibits or activates purified firefly luciferase, miR-21 counter-screen. purified FLuc, Km substrates, luminescence inhibition. Potency, µM (series often up to 57.5 µM), for the others: at the top dose activity change, negative = inhibition, hits mostly inhibitors. hit rate 6.9% among 360,000;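 note: plate controls were vehicle for no effect and reference inhibitor for full effect; nearly all actives have a fitted effect of over 55% in size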
# Target sequence (P08659 whole entry, looked up): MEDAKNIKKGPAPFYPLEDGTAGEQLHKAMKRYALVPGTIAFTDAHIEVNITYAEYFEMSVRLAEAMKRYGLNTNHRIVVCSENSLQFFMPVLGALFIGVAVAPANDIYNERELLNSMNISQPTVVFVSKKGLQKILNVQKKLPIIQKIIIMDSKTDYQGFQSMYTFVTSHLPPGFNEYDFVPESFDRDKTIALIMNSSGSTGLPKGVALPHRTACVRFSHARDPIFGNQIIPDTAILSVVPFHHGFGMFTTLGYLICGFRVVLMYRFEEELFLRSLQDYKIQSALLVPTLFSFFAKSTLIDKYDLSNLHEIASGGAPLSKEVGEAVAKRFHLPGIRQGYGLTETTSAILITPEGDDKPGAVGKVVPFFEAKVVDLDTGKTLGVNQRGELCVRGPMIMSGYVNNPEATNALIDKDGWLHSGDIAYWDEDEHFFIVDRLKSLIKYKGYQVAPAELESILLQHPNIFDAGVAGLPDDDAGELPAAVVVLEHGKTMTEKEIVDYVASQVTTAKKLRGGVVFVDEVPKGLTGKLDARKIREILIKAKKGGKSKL
#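 Purified P. pyralis luciferase (10nM final) with 10uM D-luciferin and 10uM ATP (Km levels) in 50mM Tris acetate pH 7.5, 10mM Mg acetate, 0.01% Tween-20, 0.05% BSA; qHTS 6-point titration, ~60 µM downward; luminescence read.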
# NPC1 prom act: NPC1 promoter activation; Huh7 NPC1 promoter luciferase reporter, 24 h; AID 485313; Potency, µM (top dose mostly 9.22 µM), without a hit: top-dose activation, usual class: activators; hit rate 2.4% among 320,000; note: % of control where 0% means no effect; nearly all actives have a fitted effect of over 60% in size
#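 Quantitative HTS used a cell-based reporter: Huh7 cells stably bearing the NPC1 promoter upstream of luciferase were treated with compounds for 24 h, and promoter activation was read as luminescence.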
# ELG1 genotoxic: induces genotoxicity in HEK293T cells with luciferase-tagged ELG1; Potency, µM (series often up to 46 µM), without a hit: at the top dose activity change, positive = activation, hits mostly activators; AID 504466; HEK293T ELG1-luciferase reporter, luminescence, 16 h; hit rate 1.3% among 330,000; note: % of control where 0% means no effect; nearly all actives have a fitted effect of over 60% in size
#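 Screening used a luciferase reporter fused to human ELG1 in HEK293T cells. Luminescence was read on a CCD plate imager after 16 hr exposure and 30 min ONE-Glo incubation.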
# p53 reactivation: mutant p53 re-activation in reporter cells. H1299 p53-A138V BP100-luciferase reporter, luminescence, 24 h. Potency, µM (top dose mostly 92.2 µM), for inactives: at the highest dose activity change, positive = activation, most hits filed as activators. hit rate 0.063% among 320,000; note: % of control where 0% means no effect; nearly all actives have a fitted effect of over 45% in size
#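 H1299 (p53-null), stable ts p53-A138V + BP100-Luc; 1000 cells/well, Opti-MEM/10% FBS; cpd 4 pt, 1:5; 24 h, 37 deg C, 5% CO2; detection reagent 10 min RT; luminescence.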
# Rab9 promoter act: activators of Rab9 promoter; Huh7 Rab9 promoter-luciferase reporter, luminescence, 24 h; Potency, µM (titrated, usually from 9.22 µM), for the others: at the top dose activation, negative = inhibition, hits mostly activators; hit rate 2.8% among 320,000; AID 485297; note: % of control where 0% means no effect; nearly all actives have a fitted effect of over 60% in size
#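 Luminescence from Amplite-detected luciferase (10 minutes, ambient) reports Rab9 promoter activation. Before that, stable Rab9-luciferase Huh7 cells (1500/well, reduced-serum OP-MEM I plus 10% FBS) were exposed to compound for 24 hours at 37C.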
# Numbers without * were called inactive; u = inconclusive; x = no result given; [ ] = another dose, or the depositor's remark. Calls come from the whole dose curve; as a rule, active = well fitted curve in the direction sought with a large enough effect; inconclusive = small, poorly fitted or top-dose-only effect, or another doubt; inactive = no such curve, though single readings can be large; an effect the other way counts as inactive or inconclusive. Potency is the fitted concentration of half-maximal effect.
SMILES,SMN2 splice up,FLuc modulator,NPC1 prom act,ELG1 genotoxic,p53 reactivation,Rab9 promoter act
CC(=O)Nc1ccc(/C(C)=N/NS(=O)(=O)c2ccc(C)cc2)cc1,-18%,3%,-2%,1%,7%,0%
CN1N=C2c3ccccc3CCCC2C1c1ccc(F)cc1 (stereo unspecified),x,12µM*,17%,u,25%,26%
Cc1cccc(OC(=O)CSc2nnc(CNC(=O)c3ccccc3)o2)c1C,x,-7%,x,x,x,x
O=c1oc(CCO)cc2ccc(-c3ccc4[nH]ccc4c3)cc12,x,2.7µM*,u,15µM*,23%,0%
CCOc1ccc(S(=O)(=O)N(CC(=O)N2CCC(C(N)=O)CC2)c2ccc(F)cc2)cc1,x,3%,1%,3%,2%,5%
Cc1ccc(N2CN=C(c3ccccc3)NC2=S)cc1,27%,9.5µM*,u,15µM*,23%,u
Cc1cc2nc(-c3ccc(SCC(=O)Nc4nccs4)nc3)[nH]c2cc1C,u,u,3.5µM*,u,u,2.5µM*
Cc1ccc(S(=O)(=O)OC2CCN(C)CC2)cc1,2%[9.22 µM],x,x,x,x,x
C/C=C(\C)C(=O)C[Si](C)(C)c1ccccc1,18%,x,x,x,x,x
O=C(CCCn1c(=O)c2cccn2c2ccccc21)NCc1ccccc1Br,x,0%,x,x,x,x
CCOCC(=O)Nc1cccc(-c2nc3cccnc3s2)c1C,x,17µM*,13%,0%,3%,1%
Cc1cccc(C(=O)OCC(=O)N2CCc3ccccc3C2)c1O,x,x,x,-4%,u,x
Fc1ccc(Nc2nc(N/N=C/c3ccco3)nc(N3CCCCC3)n2)cc1,-24%,27µM*,-8%,-14%,-3%,-3%
COc1ccc(-c2cc(C(=O)Nc3ccccc3O)c3ccccc3n2)cc1OC,-41%,u,-6%,-11%,-4%,-2%
O=C1Nc2ccccc2/C1=N\N=C\c1ccc(O)c(O)c1,x,24µM*,-5%,u,2%,-15%
CCCSCCCNC(=O)c1ccc(C)c(NC(=O)c2nsc3ccccc23)c1,x,-14%,x,x,x,x
Cc1ccc(NC(=O)Nc2ncccc2C)cc1,10µM*,7.6µM*,2.8µM*,28%,8%,2µM*
COc1ccc(-c2cnc(C)o2)cc1S(=O)(=O)Nc1ccc(C)c(F)c1,x,-2%,x,x,x,x
Cc1ccc2nc(NC(=O)CCNS(=O)(=O)c3cccs3)sc2c1,-1%,12µM*,17%,-4%,26%,22%
CC(=O)Nc1ccc2c(c1)ncn2-c1ccccc1,x,11µM*,2.8µM*,21µM*,23%,1.4µM*
Cc1c(C(=O)O)cccc1-c1ccc(/C=C2\SC(=O)NC2=O)o1,x,5.4µM*,15%,-4%,-34%,19%
O=C(O)c1ccc(N/N=C/c2ccc(OC(=O)c3cccc(Cl)c3)cc2)cc1,x,19µM*,u,-4%,-10%,u
O=C(CCCN1CCOCC1)c1ccc2c(c1)OCCO2,u,13µM*,u,u,13%,2µM*
CCOC(=O)c1c(C)[nH]c(C(=O)Nc2ccc3c(c2)OCO3)c1C,x,4.8µM*,3.5µM*,u,u,4µM*
Cc1ccc(-n2nc(C)c3c(C(=O)NCc4ccc(F)cc4)cc(C)nc32)cc1,x,0%,x,x,x,x
Nc1ccc(-c2ncc(-c3ccccc3)o2)cc1,x,1.5µM*,-17%,u,-6%,-33%
Nc1ccc(N(S(=O)(=O)c2ccccc2)S(=O)(=O)c2ccccc2)c(Cl)c1,0%[9.22 µM],x,x,x,x,x
CN=c1scc(-c2cccs2)n1/N=C/c1ccccc1O,-80%,0.17µM*,-37%,-11%,-28%,-51%
COc1ccc(/C=C2\COc3ccccc3C2=O)cc1OC,-11%,13µM*,0%,-14%,u,0%
Cc1ccc(N2C(=O)CS(=O)(=O)CC2=O)cc1,-3%,-3%,-1%,-1%,-2%,-8%
